Compound activity from PubChem.
Mac1 fbg enh: increases human CD11b/CD18 adhesion to fibrinogen. P05107+P11215. K562 CD11b/CD18 adhesion to fibrinogen, ATPlite luminescence. activation, % at 10 µM. actives 0.07% (n = 93,000). AID 1499;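 active = 10 µM primary screen giving 50% or more activity, confirmed by 40% or more on retest at that dose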
CYP2C19 activ: cytochrome P450 2C19 (human) activation; P33261; recombinant CYP2C19, luciferin-H EGE luminescence; active compounds read high; 0 = fully inhibited enzyme, 1 = untreated enzyme; activation factor at 5 µM; 96,000 tested, under 10 active;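 active = activation factor of at least 2 at 5 µM in the primary screen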;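 also: 0 = wells with 2.5 mM tranylcypromine and 1 = vehicle-only wells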
CYP2C9 inh: human CYP2C9 inhibition. CYP2C9 Supersomes, luciferin-H conversion, luminescence. actives 20% (n = 96,000). P11712. AID 777. inhibition, % at 5 µM;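 active = blocking of liver enzyme CYP2C9 beyond about 50% at 5 µM, limit read from the data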
Target sequence (P11712 whole entry, looked up): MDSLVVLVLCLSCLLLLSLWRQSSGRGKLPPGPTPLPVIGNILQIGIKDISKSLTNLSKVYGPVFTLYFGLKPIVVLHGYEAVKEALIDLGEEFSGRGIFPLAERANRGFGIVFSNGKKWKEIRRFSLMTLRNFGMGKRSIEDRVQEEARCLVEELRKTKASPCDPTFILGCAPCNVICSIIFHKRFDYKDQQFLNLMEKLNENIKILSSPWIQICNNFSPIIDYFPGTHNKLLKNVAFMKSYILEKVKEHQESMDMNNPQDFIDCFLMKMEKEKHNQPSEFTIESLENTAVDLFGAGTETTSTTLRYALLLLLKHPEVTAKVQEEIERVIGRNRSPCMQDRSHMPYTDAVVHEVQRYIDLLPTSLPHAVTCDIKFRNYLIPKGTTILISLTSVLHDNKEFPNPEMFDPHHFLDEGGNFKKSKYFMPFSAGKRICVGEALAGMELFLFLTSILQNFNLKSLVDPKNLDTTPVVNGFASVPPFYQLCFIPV
CYP2C19 inh: inhibitors of human CYP2C19; P33261; CYP2C19 Supersomes, luciferin-H EGE luminescence, 30 min; inhibition, % at 5 µM; actives 21% (n = 96,000); AID 778;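 active = CYP2C19 inhibition above a set limit at 5 µM in the primary screen, cut at about 50% in these data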;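 also: plate controls were negative control wells for no effect and 2.5 mM tranylcypromine positive control for full effect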
CYP2C9 activ: activators of human CYP2C9. activation factor at 5 µM. recombinant CYP2C9, luciferin-H conversion, luminescence; active compounds read high; factor 1 = untreated enzyme, 0 = blocked. AID 1024. actives 1.4% (n = 96,000);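 active = activation factor of 2 or more for CYP2C9 at a 5 µM dose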;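 also: 0 = sulfaphenazole-blocked wells and 1 = vehicle-only wells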
Mac1 fbg inh: CD11b/CD18-fibrinogen binding inhibition; P05107+P11215; K562 CD11b/CD18 adhesion to fibrinogen, ATPlite luminescence; Mn2+ added to activate the integrin; inhibition, % at 10 µM; actives 0.54% (n = 93,000);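 active = primary inhibition of 50% or more at 10 µM, then 40% or more on retest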
Active calls of the source: *. An excerpt weighted towards active compounds, which were near 28% of everything screened.

`O=C(Cc1ccc(Cl)cc1)NCCS(=O)c1ccc(Cl)cc1` (centres undefined) gave Mac1 fbg enh -4, CYP2C19 activ 0.8, CYP2C9 inh 14, CYP2C19 inh 21, CYP2C9 activ 0.9 and Mac1 fbg inh -3.
`COc1ccc(N2CCN(C(=O)c3ccc(NS(=O)(=O)c4ccc(F)c(F)c4)cc3)CC2)cc1` gave Mac1 fbg enh 0, CYP2C19 activ 0.8, CYP2C9 inh 93*, CYP2C19 inh 24, CYP2C9 activ 0.1 and Mac1 fbg inh 19.
`CC1CCN(C(=S)NC(=O)c2ccccc2)CC1` gave Mac1 fbg enh 0, CYP2C19 activ 0.6, CYP2C9 inh 23, CYP2C19 inh 40, CYP2C9 activ 0.8 and Mac1 fbg inh -16.
`Cc1ccc(S(=O)(=O)n2cc(-c3ccccc3)c(N)n2)cc1` gave Mac1 fbg enh -3, CYP2C19 activ 0.5, CYP2C9 inh 90*, CYP2C19 inh 52*, CYP2C9 activ 0.1 and Mac1 fbg inh -3.
CCC(C)c1ccc(NC(=O)COc2c(F)c(F)c(C(F)(F)F)c(F)c2F)cc1 (centres undefined) was read as Mac1 fbg enh -11 and Mac1 fbg inh 102.
`CCc1nnc(NC(=O)CSc2ncc(-c3ccccc3)[nH]2)s1` gave Mac1 fbg enh 1, CYP2C19 activ 0.7, CYP2C9 inh 66*, CYP2C19 inh 25, CYP2C9 activ 0.3 and Mac1 fbg inh 1.
`N#Cc1ccccc1OCC(=O)Nc1c(C(=O)C2CC2)oc2ccccc12` gave CYP2C19 activ 0.8, CYP2C9 inh 38, CYP2C19 inh 23 and CYP2C9 activ 0.6.
CCN(CC)C(=O)Oc1ccc(Cl)c2ccccc12 was read as Mac1 fbg enh 2, CYP2C19 activ 0.3, CYP2C9 inh -46, CYP2C19 inh 67*, CYP2C9 activ 1.5 and Mac1 fbg inh 6.
Screening CCC(Oc1cc(Cl)ccc1Cl)C(=O)NN1C(=O)C2C3CCC(C3=C(C)C)C2C1=O (centres undefined) returned Mac1 fbg enh 2, CYP2C19 activ 0.7, CYP2C9 inh -9, CYP2C19 inh 31, CYP2C9 activ 1.1 and Mac1 fbg inh -17.
For O=C(c1ccco1)N1CCN(S(=O)(=O)c2cccc3nsnc23)CC1 the results were Mac1 fbg enh 0, CYP2C19 activ 0.3, CYP2C9 inh 32, CYP2C19 inh 75*, CYP2C9 activ 0.7 and Mac1 fbg inh 1.
`O=C(CN(c1ccc(F)cc1)S(=O)(=O)c1ccccc1)NCc1ccco1` gave Mac1 fbg enh -2, CYP2C19 activ 0.5, CYP2C9 inh 73*, CYP2C19 inh 51*, CYP2C9 activ 0.3 and Mac1 fbg inh -1.
Cc1oc(-c2cccs2)nc1CS(=O)CC(=O)NCCCN1CC(C)CC(C)C1 (centres undefined) was read as Mac1 fbg enh 0, CYP2C19 activ 1, CYP2C9 inh 69*, CYP2C19 inh 3, CYP2C9 activ 0.3 and Mac1 fbg inh -1.
COCC(C)n1c(SCC(=O)NNC(=O)c2ccc(F)cc2)nc2ccccc2c1=O (centres undefined) was read as Mac1 fbg enh 10 and Mac1 fbg inh 2.
`CCN(CCCNC(=O)CCCN1C(=O)COc2ccc(C)cc21)c1cccc(C)c1` gave Mac1 fbg enh -1, CYP2C19 activ 0.5, CYP2C9 inh 58*, CYP2C19 inh 50*, CYP2C9 activ 0.4 and Mac1 fbg inh -6.
O=C(O)CCCCCNC(=O)Nc1ccc2c(c1)OCCO2 was read as Mac1 fbg enh -3, CYP2C19 activ 0.9, CYP2C9 inh 14, CYP2C19 inh 7, CYP2C9 activ 0.9 and Mac1 fbg inh 11.
`Cc1ccc(-n2c(C)cc(C(=O)COC(=O)C3=NNC(=O)CC3)c2C)cc1` gave Mac1 fbg enh -3, CYP2C19 activ 0.4, CYP2C9 inh 52*, CYP2C19 inh 62*, CYP2C9 activ 0.5 and Mac1 fbg inh 5.
For O=C(CCn1c(=O)[nH]c2ccsc2c1=O)NCCc1ccc(Cl)cc1 the results were Mac1 fbg enh -4, CYP2C19 activ 0.3, CYP2C9 inh 36, CYP2C19 inh 70*, CYP2C9 activ 0.6 and Mac1 fbg inh -24.
